Results reported in ChEMBL document CHEMBL4296182, “CO-ADD screening of NIH NCI Diversity Set V”.
For part of these data: Entries with a potency or affinity are not part of this list.

Columns and labels:
[1] = tested on: Staphylococcus aureus; assay: Antibacterial activity against Staphylococcus aureus MRSA ATCC 43300 (CO-ADD:GP_020); MIC in CAMBH media using NBS plates, by Resazurin F(560/590); format: functional; conditions: Concentration 20 uM, ASSAY_TEST Inhibition of Bacterial Growth, detection method Resazurin, Fluorescence (ex560/em590), MEDIA CAMHB, plate type 384well, CORNING #3640, time 18 hr
[2] = tested on: Acinetobacter baumannii; assay: Antibacterial activity against Acinetobacter baumannii ATCC 19606 (CO-ADD:GN_034); MIC in CAMBH media using NBS plates, by Resazurin F(560/590); format: functional; conditions: Concentration 20 uM, ASSAY_TEST Inhibition of Bacterial Growth, detection method Resazurin, Fluorescence (ex560/em590), MEDIA CAMHB, plate type 384well, CORNING #3640, time 18 hr
[3] = tested on: Escherichia coli; assay: Antibacterial activity against Escherichia coli ATCC 25922 (CO-ADD:GN_001); MIC in CAMBH media using NBS plates, by Resazurin F(560/590); format: functional; conditions: Concentration 20 uM, ASSAY_TEST Inhibition of Bacterial Growth, detection method Resazurin, Fluorescence (ex560/em590), MEDIA CAMHB, plate type 384well, CORNING #3640, time 18 hr
[4] = tested on: Klebsiella pneumoniae; conditions: Concentration 20 uM; ASSAY_TEST Inhibition of Bacterial Growth; detection method Absorption (OD600); MEDIA CAMHB; plate type 384well; NBS; CORNING #3640; time 18 hr
[5] = tested on: Candida albicans; conditions: 20 µM
[6] = tested on: Cryptococcus neoformans; conditions: Concentration 20 uM; ASSAY_TEST Inhibition of Fungal Growth; detection method Resazurin; Absorption (OD600-OD570); plate type 384well; NBS; CORNING #3640

Structure (SMILES) | Inhibition [1] | Inhibition [2] | Inhibition [3] | Inhibition [4] | Inhibition [5] | Inhibition [6]
Cc1nc(N)nc(Nc2ccc(C#N)cc2)c1Br | 13.25% | -2.28% | 22.67% | 5.37% | 0.12% | -9.52%
CC(C)(C)C(=O)Nc1ccc(NC(=O)C(C)(C)C)cc1 | -3.56% | 6.93% | 0.85% | 26.03% | 6.58% | 1.66%
COc1ccccc1NC(=O)Nc1cc(C(C)C)ccc1C | 13.43% | 2.93% | -1.81% | -0.93% | 0.16% | -4.04%
NC(=O)c1ccc(/N=N/c2c(O)c3ccccc3[nH]c2=O)cc1 | 1.45% | 0.09% | 1.38% | 17.01% | 24% | -1.63%
CC(=O)Nc1ccc2cc3ccc(NC(C)=O)cc3nc2c1 | 13.51% | 10.7% | 0.73% | 15.61% | 3.5% | -4.12%
CC(=O)[C@H]1CC[C@H]2[C@@H]3CCC4=CC(=O)CC[C@]4(C)[C@@]3(F)[C@@H](O)C[C@]12C | 0.89% | -16.68% | 9.76% | 7.06% | 0.8% | -7.75%
NC(=O)Cc1ccc2c(c1)[nH]c1ccccc12 | 5.19% | -14.3% | 7.64% | 6.47% | 5.86% | -8.43%
Cc1nnsc1C(=O)NCc1c(F)cccc1Cl | -1.87% | -1.01% | -7.07% | 6.44% | -0.57% | -9.18%
N#CC1=C(Nc2ccccc2Cl)SC(c2ccccc2O)NC1=O (centres undefined) | 1.74% | -8.74% | 4.44% | 12.14% | 4.82% | -3.28%
CCCCCCCCCCCCC(NC(C)=O)(C(=O)OCC)C(=O)OCC | 14.33% | 7.7% | 5.2% | 18.57% | 7.18% | -2.7%
N#C/C(=C\c1ccc(C#N)cc1)C(=O)c1ccccc1 | -10.06% | -6.48% | 6.05% | 15.1% | 8.77% | -10.85%
CCOC(=O)C(Cc1ccc(O)cc1)Nc1nc2ccccc2o1 (centres undefined) | 27.08% | -2.1% | 6.27% | 19.95% | 10.7% | 8.22%
C1=Cc2ccccc2Nc2ccccc21 [IMINOSTILBENE] | -1.85% | -14.24% | 12.01% | 3.59% | 3.51% | -15.72%
CSC1=NC=C(C#N)C2=NC(c3ccc(Cl)cc3)NN12 (centres undefined) | -1.38% | 5.14% | -2.57% | 11.21% | 1.44% | 39.9%
O=C(NC(=S)Nc1cccc(O)c1)c1ccco1 | 2.34% | -0.89% | 12.02% | -1.93% | 0.31% | -18.75%
CC(C)(C)CC(C)(C)N1CN=C(S)NC1 | 14.76% | 8.83% | 1.22% | 6.38% | 1.25% | -7.67%
CC(C)(NC(=O)c1cc(Cl)c2ccccc2c1O)C(=O)O | 9.7% | 5.56% | 13.46% | 19.28% | 5.1% | 0.69%
CS(=O)(=O)Nc1nc2ccccc2[nH]1 | 10.98% | 4.83% | -1.14% | 15.79% | 3.39% | -3.84%
COc1ccc(-c2cc3ccccc3[nH]2)cc1 | 28.13% | -0.84% | 12.2% | 0.29% | -0.93% | -13.44%
c1ccc2c(c1)Oc1cccc3cccc-2c13 | 13.84% | -15.64% | 12.26% | 8.47% | 7.02% | -13.12%
CC(C)c1nc2c(=O)n(C)c(=O)n(C)c2[nH]1 | 10.47% | -19.52% | 12.69% | -1.01% | -1.8% | -13.14%
CC(=O)Nc1ccc(Cc2nc3c(=O)n(C)c(=O)n(C)c3[nH]2)cc1 | 10.98% | -13.87% | 3.26% | 6.41% | 3.5% | -7.42%
O=C(Nc1ccc(Nc2ccccc2)cc1)Nc1ccccc1Cl | -2.92% | 1.03% | 8.7% | 12.39% | 2.75% | -5.44%
COC(=O)C(=Cc1ccccc1[N+](=O)[O-])C(=O)OC | -1.4% | -8.17% | 9.13% | 10.58% | 9.98% | -18.32%
